In the supplement of paper PMC9262897, “Low-cost anti-mycobacterial drug discovery using engineered E. coli” (Nature Communications, 2022):
Counter-ions that a name gives are not always drawn. ± gives the standard deviation of the averaged measurements.

Legend:
Assay in all cases: growth (OD600 after 10 h); higher = more growth (less inhibition)
[1] = tested on: E. coli TESEC Alr+ wild-type control; settings: compound 0.1 mM; raw OD600 reference: median of DMSO wells 0.241, cell-free background 0.041
Procedure: (§1)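 TESEC Mtb Alr E. coli, or the Alr+ wild-type control, in 384-well plates with Prestwick library compounds at 0.1 mM and 1% DMSO, across arabinose induction levels of 1E3 to 1E7 nM. Growth is read as OD600 after 10 h at 37 °C in triplicate biological replicates.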

E. coli TESEC Mtb Alr [2] = settings: compound 0.1 mM
Procedure: as §1

E. coli TESEC Mtb Asd = settings: compound 0.1 mM
Procedure: (§2)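 TESEC E. coli strains in which the native enzyme is deleted and replaced by arabinose-inducible Mtb Asd, DapB, CysH or TrpD, each grown in its selective medium. Strains were screened against the Prestwick library at 0.1 mM and 1% DMSO in 384-well format at low and high arabinose induction. Growth is read as OD600 after 10 h in triplicate.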

E. coli TESEC Mtb DapB = settings: compound 0.1 mM
Procedure: as §2

[3] = tested on: E. coli TESEC Alr+ wild-type control; settings: compound 0.1 mM; raw OD600 reference: median of DMSO wells 0.49, cell-free background 0.052
Procedure: (§3)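 TESEC Mtb Alr E. coli (ΔaraC ΔtolC ΔentC Δalr ΔdadX, arabinose-inducible Mtb Alr) or the Alr+ wild-type control strain, grown in defined M9-fructose medium without D-alanine in 96-well plates with Prestwick library compounds at 0.1 mM and 1% DMSO. Low Alr induction is 0.1 µM arabinose and high induction is 10 mM arabinose.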

E. coli TESEC Mtb Alr [4] = settings: compound 0.1 mM; remark: listed apart in the source
Procedure: as §3

[5] = arabinose 1000 nM, raw OD600 reference: median of DMSO wells 0.294, cell-free background 0.041
[6] = arabinose 10000 nM, raw OD600 reference: median of DMSO wells 0.264, cell-free background 0.041
[7] = arabinose 100000 nM, raw OD600 reference: median of DMSO wells 0.201, cell-free background 0.041
[8] = arabinose 1000000 nM, raw OD600 reference: median of DMSO wells 0.193, cell-free background 0.041
[9] = arabinose 10000000 nM, raw OD600 reference: median of DMSO wells 0.146, cell-free background 0.041
[10] = arabinose induction (level): High, raw OD600 reference: median of DMSO wells 0.331, cell-free background 0.041
[11] = arabinose induction (level): Low, raw OD600 reference: median of DMSO wells 0.417, cell-free background 0.041
[12] = arabinose induction (level): High, raw OD600 reference: median of DMSO wells […], cell-free background 0.041
[13] = arabinose induction (level): Low, raw OD600 reference: median of DMSO wells 0.227, cell-free background 0.041
[14] = arabinose 100 nM, raw OD600 reference: median of DMSO wells 0.413, cell-free background 0.052
[15] = arabinose 10000000 nM, raw OD600 reference: median of DMSO wells […], cell-free background 0.052

Row | SMILES | growth [1] | growth (E. coli TESEC Mtb Alr [2]; [5]) | growth (E. coli TESEC Mtb Alr [2]; [6]) | growth (E. coli TESEC Mtb Alr [2]; [7]) | growth (E. coli TESEC Mtb Alr [2]; [8]) | growth (E. coli TESEC Mtb Alr [2]; [9]) | growth (E. coli TESEC Mtb Asd; [10]) | growth (E. coli TESEC Mtb Asd; [11]) | growth (E. coli TESEC Mtb DapB; [12]) | growth (E. coli TESEC Mtb DapB; [13]) | growth [3] | growth (E. coli TESEC Mtb Alr [4]; [14]) | growth (E. coli TESEC Mtb Alr [4]; [15])
1 | CN[C@@H]1[C@H](O[C@H]2[C@H](O[C@H]3[C@H](O)[C@@H](O)[C@H](N=C(N)N)[C@@H](O)[C@@H]3N=C(N)N)O[C@@H](C)[C@]2(O)C=O)O[C@@H](CO)[C@H](O)[C@H]1O [Streptomycin sulfate] | 0.04117 ± 5.8e-05 | 0.04617 ± 0.00029 | 0.0396 ± 0.00055 | 0.04577 ± 0.00042 | 0.03957 ± 0.00025 | 0.0731 ± 0.0022 | 0.0611 ± 0.0021 | 0.0528 ± 0.00084 | 0.108 ± 0.048 | 0.0695 ± 0.0084 | 0.0543 ± 0.00036 | 0.0665 ± 0.0098 | 0.05093 ± 0.00012
2 | CC(CCc1ccc(O)cc1)NCCc1ccc(O)c(O)c1 (stereo not drawn) [Dobutamine hydrochloride] | 0.116 ± 0.0039 | 0.227 ± 0.021 | 0.174 ± 0.0051 | 0.198 ± 0.0044 | 0.116 ± 0.0039 | 0.115 ± 0.0067 | 0.176 ± 0.006 | 0.165 ± 0.029 | 0.19 ± 0.02 | 0.167 ± 0.02 | 0.539 ± 0.008 | 0.409 ± 0.0099 | 0.343 ± 0.018
3 | COCCOC(=O)C1=C(C)NC(C)=C(C(=O)OC/C=C/c2ccccc2)C1c1cccc([N+](=O)[O-])c1 (stereo not drawn) [Cilnidipine] | 0.275 ± 0.0065 | 0.333 ± 0.0093 | 0.304 ± 0.028 | 0.195 ± 0.022 | 0.14 ± 0.015 | 0.164 ± 0.0066 | 0.187 ± 0.016 | 0.319 ± 0.026 | 0.169 ± 0.0093 | 0.21 ± 0.025 | 0.518 ± 0.028 | 0.457 ± 0.0093 | 0.253 ± 0.026
4 | CC(C)(O)c1ccccc1CC[C@@H](SCC1(CC(=O)O)CC1)c1cccc(/C=C/c2ccc3ccc(Cl)cc3n2)c1 [Montelukast] | 0.24 ± 0.013 | 0.281 ± 0.0035 | 0.317 ± 0.012 | 0.31 ± 0.019 | 0.206 ± 0.0075 | 0.261 ± 0.012 | 0.219 ± 0.028 | 0.347 ± 0.065 | 0.183 ± 0.025 | 0.253 ± 0.023 | 0.566 ± 0.061 | 0.479 ± 0.027 | 0.376 ± 0.026
5 | CCN(CC)CCc1nc(-c2ccccc2)no1 [Oxalamine citrate salt] | 0.23 ± 0.012 | 0.273 ± 0.021 | 0.27 ± 0.0036 | 0.187 ± 0.0043 | 0.187 ± 0.0094 | 0.135 ± 0.0019 | 0.307 ± 0.045 | 0.332 ± 0.031 | 0.186 ± 0.0074 | 0.216 ± 0.013 | 0.537 ± 0.036 | 0.406 ± 0.011 | 0.343 ± 0.015
6 | CC(=O)N(CC(O)CO)c1c(I)c(C(=O)NCC(O)CO)c(I)c(C(=O)NCC(O)CO)c1I (stereo not drawn) [Iohexol] | 0.242 ± 0.011 | 0.285 ± 0.0098 | 0.276 ± 0.0072 | 0.221 ± 0.043 | 0.195 ± 0.004 | 0.1422 ± 0.0012 | 0.35 ± 0.046 | 0.414 ± 0.056 | 0.195 ± 0.014 | 0.201 ± 0.02 | 0.512 ± 0.11 | 0.418 ± 0.01 | 0.343 ± 0.022
7 | CCOC(=O)C1=C(COCCN)NC(C)=C(C(=O)OC)C1c1ccccc1Cl (stereo not drawn) [Amlodipine] | 0.231 ± 0.0038 | 0.2004 ± 0.0019 | 0.23 ± 0.022 | 0.179 ± 0.0029 | 0.0929 ± 0.0035 | 0.104 ± 0.0021 | 0.132 ± 0.0075 | 0.136 ± 0.0072 | 0.155 ± 0.077 | 0.205 ± 0.017 | 0.566 ± 0.028 | 0.398 ± 0.0055 | 0.282 ± 0.011
8 | C[C@H](CCC(=O)O)[C@H]1CC[C@H]2[C@@H]3CC[C@@H]4C[C@H](O)CC[C@]4(C)[C@H]3CC[C@]12C [Lithocholic acid] | 0.255 ± 0.011 | 0.312 ± 0.011 | 0.266 ± 0.0075 | 0.207 ± 0.012 | 0.169 ± 0.0078 | 0.173 ± 0.0071 | 0.462 ± 0.008 | 0.404 ± 0.022 | 0.214 ± 0.011 | 0.229 ± 0.021 | 0.386 ± 0.047 | 0.325 ± 0.037 | 0.3 ± 0.017
9 | COc1ccc(OC)c(C(O)CNC(=O)CN)c1 (stereo not drawn) [Midodrine hydrochloride] | 0.243 ± 0.0087 | 0.291 ± 0.0075 | 0.281 ± 0.0091 | 0.204 ± 0.02 | 0.186 ± 0.0048 | 0.141 ± 0.0067 | 0.4 ± 0.017 | 0.505 ± 0.02 | 0.188 ± 0.0075 | 0.25 ± 0.046 | 0.482 ± 0.043 | 0.424 ± 0.0079 | 0.341 ± 0.008
10 | CCOc1ccc2c(c1)C(C)=CC(C)(C)N2 [Ethoxyquin] | 0.183 ± 0.0075 | 0.283 ± 0.015 | 0.249 ± 0.007 | 0.192 ± 0.017 | 0.118 ± 0.0015 | 0.227 ± 0.067 | 0.353 ± 0.083 | 0.305 ± 0.042 | 0.196 ± 0.0042 | 0.205 ± 0.024 | 0.3809 ± 0.0031 | 0.408 ± 0.0097 | 0.167 ± 0.068
11 | Cc1cc(N)c2ccccc2[n+]1CCCCCCCCCC[n+]1c(C)cc(N)c2ccccc21 [Dequalinium dichloride] | 0.048 ± 0.0004 | 0.04803 ± 0.00032 | 0.0469 ± 0.00052 | 0.04963 ± 0.00015 | 0.0458 ± 0.00071 | 0.049 ± 0.0001 | 0.0691 ± 0.0051 | 0.0634 ± 0.006 | 0.0601 ± 0.004 | 0.0586 ± 0.0011 | 0.0513 ± 0.0018 | 0.0979 ± 0.005 | 0.0648 ± 0.0024
12 | CCN(CC)CCOC(=O)C1(c2ccc([N+](=O)[O-])cc2)CCCC1 [Nitrocaramiphen hydrochloride] | 0.235 ± 0.015 | 0.281 ± 0.0086 | 0.253 ± 0.0047 | 0.148 ± 0.0071 | 0.147 ± 0.0043 | 0.137 ± 0.0018 | 0.205 ± 0.059 | 0.426 ± 0.0056 | 0.161 ± 0.01 | 0.18 ± 0.017 | 0.488 ± 0.054 | 0.412 ± 0.017 | 0.324 ± 0.03
13 | Nc1ccccc1S(N)(=O)=O [2-Aminobenzenesulfonamide] | 0.239 ± 0.0094 | 0.296 ± 0.019 | 0.255 ± 0.0044 | 0.198 ± 0.0049 | 0.187 ± 0.0032 | 0.137 ± 0.004 | 0.399 ± 0.029 | 0.49 ± 0.028 | 0.2 ± 0.019 | 0.202 ± 0.019 | 0.566 ± 0.029 | 0.416 ± 0.013 | 0.343 ± 0.0096
14 | CCOC(=O)NNc1nncc2ccccc12 [Todralazine hydrochloride] | 0.252 ± 0.0065 | 0.3001 ± 0.00089 | 0.252 ± 0.0082 | 0.246 ± 0.03 | 0.181 ± 0.0025 | 0.16 ± 0.005 | 0.361 ± 0.1 | 0.346 ± 0.078 | 0.206 ± 0.011 | 0.275 ± 0.03 | 0.452 ± 0.021 | 0.406 ± 0.0052 | 0.271 ± 0.17
15 | C[C@]12CC[C@H]3[C@@H](CCC4=CC(=O)CC[C@@]43C)[C@@H]1CC[C@@H]2C(=O)CO [Deoxycorticosterone] | 0.119 ± 0.0025 | 0.163 ± 0.022 | 0.152 ± 0.0059 | 0.122 ± 0.0033 | 0.107 ± 0.002 | 0.127 ± 0.006 | 0.363 ± 0.012 | 0.245 ± 0.01 | 0.136 ± 0.008 | 0.165 ± 0.0069 | 0.333 ± 0.018 | 0.362 ± 0.022 | 0.157 ± 0.0071
16 | COc1ccc(-c2cc(=O)c3c(O)cc(O[C@@H]4O[C@H](CO[C@@H]5O[C@@H](C)[C@H](O)[C@@H](O)[C@H]5O)[C@@H](O)[C@H](O)[C@H]4O)cc3o2)cc1O [Diosmin] | 0.296 ± 0.0078 | 0.334 ± 0.01 | 0.277 ± 0.0034 | 0.248 ± 0.011 | 0.192 ± 0.013 | 0.1645 ± 0.00064 | 0.421 ± 0.085 | 0.358 ± 0.04 | 0.225 ± 0.016 | 0.243 ± 0.017 | 0.578 ± 0.14 | 0.437 ± 0.026 | 0.426 ± 0.065
